Reference: PubChem BioAssay (EPA / NIEHS)
Records with an inconclusive call do not appear. Calls of active or inactive are those of the source. The calls were made as follows: active = hit-call score of the fitted dose curve at least 0.9, where 1 is the maximum; inconclusive = response in the unintended direction; inactive = score below 0.9.

assay: TOX21_p53_BLA_p4_viability: Viability Assessment in the Tox21 HCT-116 p53 Agonism Beta-lactamase Assay, Phase 4 (AID 2283597);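 also: hits lower the luminescence signal meaning cytotoxicity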
Procedure, shortened: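 Luminescent ATP readout (CellTiter-Glo, 30 min, room temperature) in the same wells as the p53 bla ratio. HCT116 cells were treated for 16 h at 37C with DMSO-dissolved compounds.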

Compound	AC50	outcome
CSc1nc2cc(Oc3cccc(Cl)c3Cl)c(Cl)cc2[nH]1	33.2 µM (active)	
Cc1c(C)n(CCN(C)C)c2ccc(C(=O)OCCN(C)C)cc12		inactive
C/C(=C(\CCOC(=O)c1ccccc1)SS/C(CCOC(=O)c1ccccc1)=C(/C)N(C=O)Cc1cnc(C)nc1N)N(C=O)Cc1cnc(C)nc1N		inactive
Cc1cc(N)c2ccccc2[n+]1CCCCCCCCCC[n+]1c(C)cc(N)c2ccccc21		inactive
NC(=O)NS(=O)(=O)c1ccc(N)cc1		inactive
C=C1CC[C@H](O)C/C1=C/C=C1\CCC[C@]2(C)[C@@H]([C@H](C)CCCC(C)(C)O)CC[C@@H]12	12.8 µM (active)	
O=C1NCN(c2ccccc2)C12CCN(CCCC(c1ccc(F)cc1)c1ccc(F)cc1)CC2	23 µM (active)	
CCC(C)(C)c1ccc(CC(C)CN2C[C@@H](C)O[C@@H](C)C2)cc1 (some centres not stated)	32.7 µM (active)	
C=C(Nc1ccc(OCC)cc1)Nc1ccc(OCC)cc1		inactive
Cc1ccc(O)c(O)c1	41 µM (active)	
COc1cc2c(cc1OC)C(=O)C(CC1CCN(Cc3ccccc3)CC1)C2 (configuration not stated)		inactive
CC(C)(C)NCC(O)CSc1nc(-c2ccc(C(N)=O)s2)cs1 (configuration not stated)		inactive
Oc1ccc(Cl)c2cccnc12		inactive
Cc1cc2nc(N)sc2cc1C		inactive
CCOc1ccc2nc3cc(N)ccc3c(N)c2c1		inactive
Cc1cc2c(C(C)C)c(O)c(O)c(C=O)c2c(O)c1-c1c(C)cc2c(C(C)C)c(O)c(O)c(C=O)c2c1O	10 µM (active)	
CC[C@@H](CO)NCCN[C@@H](CC)CO		inactive
